Experimental data from PubChem BioAssay (NCATS).
Records with an inconclusive call do not appear. Calls of active or inactive are those of the source. Calls follow the shape of the dose curve; as a rule, active = well fitted cell-killing curve with a large enough effect; inconclusive = small, poorly fitted or top-dose-only effect, or effect the other way; inactive = flat fitted curve, though single readings scatter. Where a SMILES comes first, the peptide text is derived from it. Bridges are numbered along the chain shown (N, C = ends). [ ]: non-standard residue; d: D form. The star is where a group is joined. X1 = CCC(C)C(N)C1=NC(C(=O)*)CS1; dOrn = NCCC[C@@H](N)C(=O)O

Assays:
Test in all cases: Primary qHTS to identify gynecologic anti-cancer compounds using libraries of approved drugs and bioactive compounds (AID 1345084); also: nearly all actives have a fitted effect of over 55% in size
C33A = settings: Gynecologic cancer cell panel viability, ATPlite luminescence, 48 h; series mostly up to 57.5 µM
Summary of the method: (§1)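 ATP-based viability (ATPlite), 1,000 cells/well, 16 h pre-incubation, 48 h compound at 37 C, 5% CO2, 15 min RT before read.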

CAOV3 = settings: Gynecologic cancer cell panel viability, ATPlite luminescence, 48 h; series mostly up to 57.5 µM
Summary of the method: as §1

CASKI = settings: Gynecologic cancer cell panel viability, ATPlite luminescence, 48 h; series mostly up to 57.5 µM
Summary of the method: as §1

Es-2 = settings: Gynecologic cancer cell panel viability, ATPlite luminescence, 48 h; series mostly up to 57.5 µM
Summary of the method: as §1

HeLa = settings: Gynecologic cancer cell panel viability, ATPlite luminescence, 48 h; series mostly up to 57.5 µM
Summary of the method: as §1

Hek293T = settings: Gynecologic cancer cell panel viability, ATPlite luminescence, 48 h, control line for the selectivity index; series mostly up to 57.5 µM
Summary of the method: as §1

JEG-3 = settings: Gynecologic cancer cell panel viability, ATPlite luminescence, 48 h; series mostly up to 57.5 µM
Summary of the method: as §1

OV90 = settings: Gynecologic cancer cell panel viability, ATPlite luminescence, 48 h; series mostly up to 57.5 µM
Summary of the method: as §1

PA-1 = settings: Gynecologic cancer cell panel viability, ATPlite luminescence, 48 h; series mostly up to 57.5 µM
Summary of the method: as §1

SKOV3 = settings: Gynecologic cancer cell panel viability, ATPlite luminescence, 48 h; series mostly up to 57.5 µM
Summary of the method: as §1

Tov-21-G = settings: Gynecologic cancer cell panel viability, ATPlite luminescence, 48 h; series mostly up to 57.5 µM
Summary of the method: as §1

Tov112D = settings: Gynecologic cancer cell panel viability, ATPlite luminescence, 48 h; series mostly up to 57.5 µM
Summary of the method: as §1

Measured: Potency

CCC(C)C(N)C1=NC(C(=O)N[C@@H](CC(C)C)C(=O)N[C@H](CCC(=O)O)C(=O)N[C@H](C(=O)N[C@H]2CCCCNC(=O)[C@H](CC(N)=O)NC(=O)[C@@H](CC(=O)O)NC(=O)[C@H](Cc3cnc[nH]3)NC(=O)[C@@H](Cc3ccccc3)NC(=O)[C@H]([C@@H](C)CC)NC(=O)[C@@H](CCCN)NC2=O)[C@@H](C)CC)CS1 (some centres undefined) (X1-L[dE]IK[dOrn]I[dF]H[dD]N; lactam 4-C)
inactive: all assays above

CC1[C@@H](O)[C@@H](O)C2[C@]3(C)C(C[C@H]4OC(=O)[C@H](O)[C@]1(O)[C@@]24C)C(C)(O)C[C@H](O)[C@H]3O (some centres undefined)
inactive: all assays above

Cc1nn(C)c(COc2ccc(N3CCN(S(=O)(=O)N(C)C)CC3)cc2)c1-c1cccc2c(CCCOc3cccc4ccccc34)c(C(=O)O)n(CCN3CCOCC3)c12
inactive: all assays above

CC1=CC(=O)C2C(C)(C)CC(O)CC2(C)C1CO (centres undefined)
inactive: all assays above

OCC1OC(Oc2cc(O)c3c(c2)OC(c2ccc(O)cc2)C(O)C3)C(O)C1O (centres undefined)
inactive: all assays above

O=C(O)[C@H]1CCCC[C@H]1C(=O)N1CCc2ccccc2[C@H]1CN1C(=O)c2ccccc2C1=O
inactive: all assays above

CC(=O)C1CCC2(C)C3=C(CCC12C)C1(C)CCC(=O)C(C)(C)C1CC3 (centres undefined)
inactive: all assays above

COc1cc([C@H]2OC[C@]3(OC(C)=O)[C@@H](c4ccc(O[C@@H]5O[C@H](CO)[C@@H](O)[C@H](O)[C@H]5O)c(OC)c4)OC[C@H]23)ccc1O
inactive: all assays above

C=C[C@H]1[C@H](O[C@@H]2O[C@H](CO)[C@@H](O)[C@H](O)[C@H]2O)OC=C(C(=O)OC)[C@H]1C[C@@H]1N[C@H](C(=O)O)Cc2c1[nH]c1ccccc21
inactive: all assays above

OCC1=CC[C@@H]2C=CO[C@@H](O[C@@H]3O[C@H](CO)[C@@H](O)[C@H](O)[C@H]3O)[C@H]12
inactive: all assays above

CC(=O)Oc1cc2c(s1)CCN([C@H](C(=O)C1CC1)c1ccccc1F)C2
inactive: all assays above

CC(=O)O[C@H]1C[C@@H]2[C@]3(CC[C@]4(C)[C@@H](C5(C)CCC(C(C)(C)O)O5)[C@@H](O)C[C@@]24C)C[C@@]32CC[C@H](O[C@@H]3OC[C@@H](O)[C@H](O)[C@H]3O)C(C)(C)[C@H]12 (some centres undefined)
inactive: all assays above
